Laboratory results taken from PubChem BioAssay AID588382 (National Center for Advancing Translational Sciences (NCATS), 2011).
In all, about 1,300 compounds went through this assay and about 150 (12%) were called active. Where a call stands in place of a potency, no number is given. Not shown: some 30% with an inconclusive outcome. Calls follow the shape of the dose curve; as a rule, active = well fitted cell-killing curve with a large enough effect; inconclusive = small, poorly fitted or top-dose-only effect, or effect the other way; inactive = flat fitted curve, though single readings scatter. Only a selection was taken, and actives are over-represented in it overall.

Experiment: qHTS of small molecules that selectively kill Giardia lamblia: Hit Validation in HepG2 cytotox;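 also: compound exposure lasted overnight at 37 deg C; nearly all actives have a fitted effect of over 55% in size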
Conditions: cell viability; Potency: HepG2 cytotoxicity; series mostly up to 38.3 µM
Outline: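 HepG2 cells seeded and incubated overnight at 37 deg C, then 23 nL compound added by pintool and incubated overnight at 37 deg C. Viability read as ATP luminescence with ATPLite after 15 min at room temperature.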
Potency is read from the fitted curve at half-maximal effect.

Compound | Potency
Cc1ccc(S(=O)(=O)N2[C@@H](c3ccccc3)C(C(=O)O)=CC[C@H]2c2ccc3c(c2)OCO3)cc1 | inactive
O=[N+]([O-])c1ccc(-c2ccn[nH]2)o1 | inactive
O=[N+]([O-])c1nn(-c2ccc3c(c2)OCCO3)n(O)c1=NC1CCN(Cc2ccccc2)CC1 | inactive
Cc1ccc(S(=O)(=O)N2[C@@H](c3ccccc3)C(C(=O)O)=CC[C@H]2c2cccc(Cl)c2)cc1 | inactive
c1ccc(-c2nc(-c3cnc4ccccc4n3)cs2)cc1 | inactive
Cc1cc(C)cc(N=c2c([N+](=O)[O-])nn(-c3cccc(Cl)c3)n2O)c1 | inactive
Cc1c(Cl)cccc1N=c1c([N+](=O)[O-])nn(-c2ccccc2)n1O | inactive
NC(=O)c1oc2ccccc2c1NC(=O)c1ccc([N+](=O)[O-])o1 | 2.61 µM (active)
O=C(CNc1ccc2ccccc2c1)N/N=C/c1ccc([N+](=O)[O-])o1 | inactive
O=C(Cc1csc(Nc2nc(=S)[nH]c3ccccc23)n1)NCCCN1CCN(c2ccccc2F)CC1 | 16.5 µM (active)
Cc1ccc(C(=O)c2c3ccc([N+](=O)[O-])cc3[n+]([O-])n2CCCC(N)=O)cc1 | inactive
O=C(Nc1cccc(NC(=O)c2ccccc2Cl)c1)c1ccc([N+](=O)[O-])o1 | 2.61 µM (active)
CC(=O)c1ccc(NC(=O)COC(=O)c2ccccc2N=Nc2ccc(N(C)C)cc2)cc1 | inactive
COc1ccc(C(=O)c2c3ccccc3[n+]([O-])n2CCCN)cc1 | inactive
COC(=O)c1ccccc1NC(=O)N1c2ccccc2Sc2ccccc21 | inactive
O=[N+]([O-])c1ncccc1Oc1nc(-c2cccnc2)nc2ccccc12 | inactive
CCOC(=O)N=Nc1c2ccccc2c2nc3no[nH]c3nc12 | 0.736 µM (active)
Brc1ccc(CNc2nc3ccccc3n2CCN2CCCCC2)cc1 | inactive
Cc1cc2[nH]c3c(c[n+](C)c4ccccc34)c2cc1C | 3.29 µM (active)
Cc1ccc(CC(=O)Nc2ncc([N+](=O)[O-])s2)cc1 | inactive
Clc1ccc2c(N/N=C/c3cccc(Br)c3)ccnc2c1 | 11.7 µM (active)

Compound | Potency
CC(=NN1CC(=O)NC1=O)c1ccc([N+](=O)[O-])o1 | inactive
O=[N+]([O-])/C(Cl)=C(/NCCO)C(Cl)=C(Cl)Cl | inactive
COc1ccc(CC(=O)Nc2ncc([N+](=O)[O-])s2)cc1OC | inactive
O=c1c2ccccc2nc(/C=C/c2ccc([N+](=O)[O-])o2)n1CCCO | 3.69 µM (active)
CC(C)CNC(=S)NC(=O)c1csc([N+](=O)[O-])c1 | inactive
N#CC1C=Cc2c(ccc3ccccc23)N1C(=O)c1ccccc1 (stereo unspecified) | inactive
Cc1cc(Nc2ccccc2)c2c([N+](=O)[O-])cc(C)c(C)c2n1 | inactive
O=C(Nc1ccc2oc(-c3cccnc3)nc2c1)c1ccc([N+](=O)[O-])o1 | 13.1 µM (active)
COc1cc(NC(=O)c2ccc([N+](=O)[O-])o2)ccc1NC(=O)c1cccs1 | 14.7 µM (active)
CC1CCc2c(sc(NC(=O)Cn3cnc([N+](=O)[O-])n3)c2C(N)=O)C1 (stereo unspecified) | inactive
COc1ccc(Cn2cnc([N+](=O)[O-])c2)cc1[N+](=O)[O-] | inactive
Cc1nc2ccccc2n1/N=C/c1ccc([N+](=O)[O-])s1 | 16.5 µM (active)
O=C(NCc1ccco1)NC(=O)c1csc([N+](=O)[O-])c1 | inactive
Cc1ccc(CN=c2c([N+](=O)[O-])nn(-c3cccc(Cl)c3)n2O)cc1 | inactive
Cc1c[n+]([O-])ccc1[N+](=O)[O-] | inactive
COc1ccc(C(=O)C(C)OC(=O)CNC(=O)c2ccco2)cc1 (stereo unspecified) | inactive
COc1cc2sc(-c3ccccc3OC)c(-c3ccc(O)cc3)c2cc1OC | inactive
CCCn1c(C)cc(C(=O)COc2ccc(C)nc2[N+](=O)[O-])c1C | inactive
O=C1c2ccc3c4c(ccc(c24)C(=O)N1CCCCO)C(=O)N(CCCCO)C3=O | 4.14 µM (active)
Clc1ccc2oc(-c3ccccc3)cc(=NCCCN3CCOCC3)c2c1 | inactive
Cc1ccc([C@@H]2CC=C(C(=O)O)[C@H](c3ccc(Cl)cc3)N2S(=O)(=O)c2ccc(C)cc2)cc1 | inactive

Compound | Potency
CC(=O)Oc1ccc2c(=O)c(Oc3ccccc3[N+](=O)[O-])coc2c1 | inactive
O=C(COc1cccnc1[N+](=O)[O-])c1c[nH]c2ccccc12 | inactive
Cc1[nH]n(S(=O)(=O)Cc2ccccc2)c(=O)c1N=Nc1ccccc1Cl | inactive
O=[N+]([O-])c1ccc(NCc2ccccc2N2CCC(CO)CC2)nc1 | inactive
COc1cccc(CSc2nc3ccncc3[nH]2)c1 | 4.65 µM (active)
N=NC(=O)c1ccccc1Nc1c(O)[nH]c2ccccc12 | 16.5 µM (active)
Cc1ccc(NC(=O)c2ccc([N+](=O)[O-])o2)cc1S(=O)(=O)N1CCOCC1 | 13.1 µM (active)
O=C(N/N=C/c1ccc([N+](=O)[O-])o1)C1CC1 | inactive
O=[N+]([O-])c1ccc(/C=N/Nc2nc(-c3ccccc3)c3cc(Br)ccc3n2)o1 | inactive
O=[N+]([O-])c1ccc(CN2CCN(c3ccc(Cl)cc3)CC2)o1 | inactive
Cc1nc2ccccn2c1C(=O)N/N=C/c1ccc([N+](=O)[O-])o1 | 14.7 µM (active)
O=C(Nc1cccc(S(=O)(=O)N2CCCCC2)c1)c1ccc([N+](=O)[O-])o1 | 11.7 µM (active)
CCCC(=O)NC(=S)NNC(=O)c1ccc([N+](=O)[O-])cc1 | inactive
O=[N+]([O-])c1ccc(/C=[N+](\[O-])CCO)o1 | inactive
CCCn1c(NC(=O)c2ccc([N+](=O)[O-])o2)nc2ccccc21 | inactive
COCCNC(=O)/C(C#N)=C/c1ccc(O)c([N+](=O)[O-])c1 | inactive
CC(Oc1cccnc1[N+](=O)[O-])C(=O)Nc1ccc(F)cc1 (stereo unspecified) | inactive
COc1ccc(C(C)=O)cc1COc1cccnc1[N+](=O)[O-] | inactive
COc1ccc2cc(-c3cc(C(=O)OCC(=O)Nc4c(C)n(C)n(-c5ccccc5)c4=O)c4ccccc4n3)ccc2c1 | 0.464 µM (active)
